# Active and inactive are the calls of the source. Calls follow the shape of the full dose curve.
# Experiment: qHTS assay to identify small molecule agonists of the estrogen related receptor (ERR) signaling pathway from Tox21 library (AID 1224849); also: nearly all actives have a fitted effect of over 15% in size
# Conditions: ERR reporter cell line, ONE-Glo luciferase, 18 h; at 92.4 µM (top of the series) unless noted
# Text: National Center for Advancing Translational Sciences [NCATS]
# NIH Chemical Genomics Center [NCGC]
# U.S. Environmental Protection Agency [EPA]
# National Institutes of Environmental Health Sciences [NIEHS]
# National Toxicology Program [NTP]
# Estrogen related receptors (ERRs), the first orphan nuclear receptors discovered, play an important role in the control of cellular energy metabolism. ERRs are required for high-energy production in response to the environmental challenges. ERR-alpha was also identified as an adverse marker for breast cancer progression; ERR-alpha-positive tumors have a poor prognosis. To screen and to identify environmental compounds that perturb the ERR signaling pathways could provide valuable information for potential therapeutic or preventive measures in the treatment of metabolic disease. For identifying ERR agonists, ERR cell line (provided by NTP) has been used to screen Tox21 10K library.
# The ERR cells were dispensed at 2,000 cells/5 ul/well in 1536-well white plates using a Multidrop dispenser. After the assay plates were incubated at a 37 C/5% CO2 incubator for 6 hours, 23 nL of compounds dissolved in DMSO, positive and negative controls or DMSO only was transferred to the assay plate by a pin tool. The plates were incubated at 37 C for 18 hours. 4 ul/well of One-Glo reagent was added into the assay plates using a Flying Reagent Dispenser. After 30-minute incubation at room temperature, the luminescence intensity in the plates was measured using a ViewLux plate reader.
# % is scaled to controls: 0 for no effect and ±100 for the full control effect.
row,Structure (SMILES),"activity change, positive = activation"
1,CCn1nc(Cc2ccccc2)cc1C1CCN(C[C@H]2C[C@H](N(C)[C@@H](C(=O)O)C(C)C)C[C@@H]2c2cccc(F)c2)CC1,-18.7% (inactive)
2,CCOc1cc(OCC)c(C(C)=O)cc1OCC,-33.9% (inactive)
3,CC(C)C[C@H](NC(=O)[C@H](Cc1ccccc1)NC(=O)c1cnccn1)B(O)O,-63.1% [at 42.5 µM] (inactive)
4,CC(C)CCCCCCCOC(=O)c1ccc(C(=O)OCCCCCCCC(C)C)c(C(=O)OCCCCCCCC(C)C)c1,-6.08% (inactive)
5,O=C(N[C@@H](Cc1ccccc1)[C@@H](O)C(=O)N1C[C@@H](O)[C@@H](O)C1)c1cc2cc(Cl)ccc2[nH]1,-40.7% (inactive)
6,CCCN(C1CCN(C(=O)C2CCNCC2)CC1)[C@@H]1CCc2ccc(OC)cc2C1,-8.07% (inactive)
7,COC(=O)C(C)(C)C,-7.89% (inactive)
8,CC/C=C\CCO,0.448% (inactive)
9,CC(=O)c1cccnc1,4.95% (inactive)
10,O=C(Nc1ccccc1)c1cc([N+](=O)[O-])ccc1Cl,-35.1% (inactive)
11,CC(=O)S[C@H](C(=O)N[C@H]1Cc2ccccc2[C@H]2CCC[C@@H](C(=O)O)N2C1=O)C(C)C,1.31% (inactive)
12,Nc1ccc(C(=O)Oc2ccccc2)c(O)c1,83.9% [at 42.5 µM] (active)
13,COc1ccc(/C(C)=C/C(=O)O)c(OC)c1,8.11% [at 42.5 µM] (inactive)
14,O=C(O)c1cc(C(=O)O)c(C(=O)O)cc1C(=O)O,4.66% (inactive)
15,OCCOc1cccc(OCCO)c1,0.271% (inactive)
16,CCCCCCOC(=O)c1ccccc1,5.95% (inactive)
17,CCCCCC1CCC(=O)O1 (stereo not given),4.33% (inactive)
18,CC(C)(Cc1c[nH]c2ccccc12)NCC(O)COc1ccccc1C#N (stereo not given),-15.2% [at 42.5 µM] (inactive)
19,O=C(OCCCCCOC(=O)c1ccccc1)c1ccccc1,7.15% (inactive)
20,O=C1c2ccccc2C(=O)C1c1ccc2cc(S(=O)(=O)O)cc(S(=O)(=O)O)c2n1,54.8% (active)

row,Structure (SMILES),"activity change, positive = activation"
1,CC(=O)Nc1ccn(C2COC(COC(=O)c3ccccc3)O2)c(=O)n1 (stereo not given),-13.3% [at 42.5 µM] (inactive)
2,CCC(=O)O[C@]1(C(=O)COC)[C@@H](C)C[C@H]2[C@@H]3CCC4=CC(=O)C=C[C@]4(C)C3(F)[C@@H](O)C[C@@]21C (stereo not given in full),-12.4% [at 42.5 µM] (inactive)
3,Cc1c(-c2cccnc2)c2ccccc2n1CCCCC(=O)O,-5.77% (inactive)
4,O=Cc1ccc(Cl)c([N+](=O)[O-])c1,-38.6% (inactive)
5,CC(=O)Nc1ccccc1O,-0.899% (inactive)
6,CCCCOc1ccc(N)cc1,3.06% (inactive)
7,C=CC(O)CCCCC (stereo not given),1.36% (inactive)
8,Clc1cc(Cl)c2c(c1)N=C1CCCCCN1C2,2.85% [at 42.5 µM] (inactive)
9,CC(CC(C#N)(c1ccccc1)C(C)C)N(C)C (stereo not given),2.64% [at 42.5 µM] (inactive)
10,CCC1=C(C)CN(C(=O)NCCc2ccc(S(=O)(=O)NC(=O)NC3CCC(C)CC3)cc2)C1=O (stereo not given),-15.8% [at 42.5 µM] (inactive)
11,CC(C)CC(C)(C)C,-31.7% (inactive)
12,CC1=CC(=C(c2ccc(N)cc2)c2ccc(N)cc2)C=CC1=N,-47.7% [at 8.39 µM] (inactive)
13,CCC(C)C1N=C(C)C(C)S1 (stereo not given),-2.96% (inactive)
14,C/C(=C(\CCO)SS/C(CCO)=C(\C)N(C=O)Cc1cnc(C)nc1N)N(C=O)Cc1cnc(C)nc1N,3.66% [at 42.5 µM] (inactive)
15,NCCOCCOCCN,-4.55% (inactive)
16,O=C(O)c1ccncc1,-23.5% (inactive)
17,Cc1cc(SC2=C(O)C[C@@](CCc3ccc(N)cc3)(C(C)C)OC2=O)c(C(C)(C)C)cc1CO,-7.37% (inactive)
18,O=C(O)CNc1ccccc1,8.78% (inactive)
19,COc1ccc(C(=O)c2ccc(C)cc2)c(O)c1,16.4% (active)
20,Oc1ccc(CCNCCCCCCNCCc2ccccc2)cc1O,-19.4% [at 42.5 µM] (inactive)
